Compound activity (PubChem BioAssay)
TTR transcr act = increases transthyretin transcription; SH-SY5Y TTR promoter Gaussia luciferase, luminescence; 100% = recombinant luciferase protein wells; activation, % at 16.7 µM; hit rate 1.3% among 92,000;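 active = activation above the mean of all tested compounds plus 3 SD, cut at about 9.5% in these data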;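 note: cells exposed to compounds for one day before reading; 0% = median of all test compound wells on the plate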
TTR inh HuH7 = counter-screen for TTR activators: TTR transcription inhibitors in HuH7 cells | inhibition, % at 16.7 µM | hit rate 4% among 1,100 | shares compounds with TTR transcr act | HuH7 TTR promoter-Gaussia luciferase reporter, luminescence | AID 1117279;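 active = average inhibition above the solvent-only control wells' mean plus 3 SD, cut at about 15% in these data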;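 note: 0% = cells with DMSO only and 100% = cells with inhibitor control FD; inhibitors lower well luminescence so higher value means more inhibition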
TTR up confirm = confirmation of human transthyretin transcription activators. shares compounds with TTR transcr act. SHSY5Y TTR promoter Gaussia luciferase, luminescence; 100% = purified Lucia enzyme wells, no cells. activation, % at 16.7 µM. 1,100 tested, under 10 active;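 active = mean activation above a set limit taken from the earlier primary screen, cut at about 11% in these data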;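 note: 0% = DMSO-treated cells and 100% = recombinant Lucia luciferase without cells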
The depositor's hits bear a star. The entries come from a sample that favours hits as a whole.

SMILES | TTR transcr act | others
Nc1ccn([C@@H]2O[C@H](C(=O)N3CCN(c4ccc(Cl)cn4)CC3)[C@@H](O)[C@H]2O)c(=O)n1 | -1
O=C1CCC[C@H]2C[C@H](NCc3ccco3)CC[C@]23CCCN13 | 0
C=CC(=O)N1C/C=C\C(c2ccc(OC)cc2)N(Cc2ccc(F)cc2)C(=O)C1 (configuration not stated) | -2
COc1ccc(S(=O)(=O)N2CCC[C@H]2C(=O)NCc2ccc(Cl)cc2)cc1 | 2
COc1ccc(S(=O)(=O)NC(C)C(=O)Nc2ccccc2F)cc1 (configuration not stated) | 0
O=C(COC(=O)C12CC3CC(CC(Br)(C3)C1)C2)NNC(=O)c1ccccc1 | 0
CN1/C(=C/C2CC(=O)N(c3cccc4ccccc34)C2=O)C(C)(C)c2ccccc21 (configuration not stated) | -2
COC(=O)[C@]12C[C@H](CC(=O)NCC34CC5CC(CC(C5)C3)C4)C(=O)N(Cc3ccc4c(c3)OCO4)C1=C[C@H](C(C)C)O[C@@H]2C1CC1 | 0
Cc1ccc([N+](=O)[O-])cc1N=C(c1ccc([N+](=O)[O-])cc1)N1CCOCC1 | 1
O=C(c1cccc(C(F)(F)F)c1)N1CCC(=O)N(C(CO)Cc2ccccc2)CC1 (configuration not stated) | 1
CC(=O)OCCC(CC(C)C)NC(=O)[C@H](CC(C)C)NC(=O)OCc1ccccc1 (some centres not stated) | -1
Cc1cccc(N(Cc2cc3cc(C)ccc3[nH]c2=O)C(=O)c2cccs2)c1 | -2
C=CCOC(=O)C1=C(C)NC(C)=C(C(=O)OCC=C)C1c1ccco1 | 0
CC1CC(=O)Nc2ccccc2N1C(=O)CSc1nnnn1C (configuration not stated) | 14* | TTR inh HuH7=-6;TTR up confirm=0
COc1ccc(CNC(=S)N/N=C/c2ccncc2)cc1 | 0
C[C@H](CO)N1C[C@H](C)[C@@H](CN(C)S(=O)(=O)c2cn(C)cn2)OCc2cn(nn2)CCCC1=O | 2
COc1cc(NC(=O)c2ccccc2Cl)ccc1NC(=O)c1ccco1 | -2
COc1ccc(Nc2nc(C)cc(C)c2C(N)=O)cc1 | -2
O=C(O)CCn1cc(-c2ccc(Cl)cc2)nc1-c1ccc(Cl)nc1 | 9.7* | TTR inh HuH7=-8;TTR up confirm=1
CCCCNC(=O)c1nc(-c2ccncc2)oc1-c1ccccc1 | 1
Cc1cc(NC(=O)CSCC(=O)OCc2nnc(-c3ccc(F)cc3)o2)no1 | -1
CC(=O)NCC(=O)N(Cc1ccco1)C1(C(=O)NC2CCCCC2)CCCCC1 | 4
COc1ccc(C(=O)C2CCCN(C(=O)c3cccs3)C2)cc1F (configuration not stated) | 0
O=C(NCc1ccco1)O[C@H]1CC[C@@]23CCCN2C(=O)CCC[C@H]3C1 | 1
CC(CCc1ccccc1)NC(=O)Cc1ccc(Br)cc1 (configuration not stated) | 0
SMILES | TTR transcr act | others
CC(OC(=O)c1ccc(-n2cnnn2)cc1)C(=O)Nc1ccc(F)c(F)c1F (configuration not stated) | -3
COc1ccc(NC(=O)/C(C#N)=C/c2ccc(-c3ccc(Cl)c(C(=O)O)c3)o2)cc1 | -3
Cn1c(=O)c2c(ncn2CC(=O)Nc2nccs2)n(C)c1=O | -1
Cc1ccc(C(=O)OCC(=O)NCc2ccc(F)cc2)o1 | 5
COc1cc(C(=O)NCC(c2ccccc2)N(C)C)ccc1OCc1c(C)noc1C (configuration not stated) | 1
Cc1ccccc1OCCn1c(C)nc2ccccc21 | -2
CC(C)(C)CCNc1nc(-c2ccccn2)nnc1-c1ccccc1 | 2
O=S1(=O)c2ccc(N3CCC[C@H]3CO)cc2O[C@@H]2CCN1C2 | 0
O=C(CN(c1ccc(Cl)c(C(F)(F)F)c1)S(=O)(=O)c1ccccc1)N/N=C/c1cccc2c1OCCO2 | 10* | TTR inh HuH7=0;TTR up confirm=-1
O=C(NCc1ccco1)OC1CCC12CCC(c1ccccc1)CC2 (configuration not stated) | -1
COc1ccc(CN(C)CC(=O)NC(=O)Nc2ccccc2F)cc1 | 11* | TTR inh HuH7=-14;TTR up confirm=0
O=S(=O)(c1ccc(Cl)nc1)N1CCN(Cc2ccc3c(c2)OCO3)CC1 | -1
CCC[C@H]1[C@@H](NC(=S)Nc2ccccc2Cl)CC[C@@]23CCCN2C(=O)CCC[C@@H]13 | 1
Cc1c(N(C)S(=O)(=O)c2cc(C(=O)N3CCCC3)ccc2Cl)c(=O)n(-c2ccccc2)n1C | 13* | TTR inh HuH7=-9;TTR up confirm=0
Cc1nc(SCCC(C)C)c([N+](=O)[O-])[nH]1 | -1
COC(=O)c1ccccc1NC(=O)NC1CCCC1 | 15* | TTR inh HuH7=-2;TTR up confirm=-1
On1c(-c2ccccc2)nc2ccccc21 | 11* | TTR inh HuH7=-8;TTR up confirm=0
CCOC(=O)c1cc(-c2ccccc2)n(CC(=O)O)c1C | 11* | TTR inh HuH7=-15;TTR up confirm=0
O=C(NNC(=O)c1cc2ccccc2oc1=O)c1ccccc1 | 0
COc1ccc(S(=O)(=O)NCC(=O)N(CC(=O)NCc2ccco2)Cc2ccccc2)cc1 | 0
O=C(OCC(=O)C12CC3CC(CC(C3)C1)C2)c1cnccn1 | 0
c1cncc(CNc2nc(N3CCOCC3)nc(N3CCOCC3)n2)c1 | 1
CCOc1ccccc1NC(=O)c1cc(Cl)ccc1NC(=O)c1ccco1 | 12* | TTR inh HuH7=-11;TTR up confirm=0
CCCC1CCC2(CC1)CCC2OC(=S)Nc1ccccc1OC (configuration not stated) | 0
CCn1cc(Br)c(C(=O)NN)n1 | 16* | TTR inh HuH7=-3;TTR up confirm=0
SMILES | TTR transcr act | others
O=C(OCC#CCSc1nnc(-c2cccc3ncccc23)o1)c1ccc(F)cc1 | -2
CCCC[C@H](C(=O)N(C)c1ccccc1)[C@@H](O)c1ccc(C(C)=O)cc1 | 2
COc1ccc(N(C(=O)CNC(=O)c2ccco2)C(C(=O)NC2CCCC2)c2ccncc2)cc1 (configuration not stated) | -1
CCCC/C=C1/[C@H](c2ccccc2)N(C)C2=N[C@H](c3ccccc3)CC(=O)N21 | 2
O=C(NNC(=O)c1ccc2ccccc2c1)c1cccc(Cl)c1 | -1
O=C(NCc1ccccc1)O[C@H]1CC[C@@]23CCCN2C(=O)CCC[C@H]3C1 | -1
N=c1sccn1CC(=O)Nc1cccc2ccccc12 | 2
COc1cccc(Cn2cc(COC(=O)N3CCOCC3)nn2)c1 | 0
O=C(O)/C=C/C(=O)Nc1cccc2c1-c1ccccc1C2=O | 1
CC1(C)CC(=O)C=C(c2ccc(OC(F)(F)F)cc2)C1 | 12* | TTR inh HuH7=-5;TTR up confirm=-1
O=C(Cc1cccs1)N(CC1CCCO1)C1(C(=O)NC2CCCC2)CCCCC1 (configuration not stated) | 2
CCc1c(C)nc(N2CCN(c3ccccc3F)CC2)[nH]c1=O | 0
